Only some compounds are listed: those with a hit (about 0.51% of all), similar ones and a draw of the others.
phage Ecoli inh – E. coli growth loss with phage present. growth absorbance. inhibition, % at 11.9 µM. 0.26% of 360,000 active. AID 651602; in the data active means inhibition above about 11%
E coli growth-1 – bacterial growth inhibition, counter-screen for AddAB inhibitors; AID 449728; 0.27% of 330,000 active; E. coli V3065 growth, OD600 absorbance, 18 h; inhibition, % at 11.9 µM;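 active means inhibition above the campaign's mean inhibition across all tested compounds plus 3 SD, cut at about 9.9% in these data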;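 further: uninfected addAB+ strain grown without phage in ampicillin broth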
Tat export inh – inhibitors of E. coli Tat protein transport | E. coli MC4100 TorA-mCherry Tat export, fluorescence | 0.036% of 340,000 active | inhibition, % at 10 µM;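 active means mean replicate inhibition at least 50% and at least half of replicates individually reaching 50%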;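 further: exported cargo escapes ClpAP degradation while cytoplasmic cargo is degraded and loses fluorescence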
E coli growth-2 – inhibitors of Escherichia coli growth. OD600, 23 h; stronger effect = lower value. OD600 absorbance (test concentration not listed). 0.21% of 330,000 active. AID 1053175;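 active means OD600 absorbance below the run mean of sample wells minus 3.6 SD, in any replicate, cut at about 0.56 in these data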
AddAB inh – less growth of phage-infected E. coli with AddAB | E. coli expressing H. pylori AddAB, absorbance growth | inhibition, % at 11.9 µM | 0.29% of 330,000 active | AID 435030; in the data active means inhibition above about 12%
RecBCD conf – confirmation: growth loss of phage-infected RecBCD+ E. coli (RecBCD inhibitor screen); shares compounds with phage Ecoli inh; E. coli V66 + T4 2- phage, growth OD; inhibition, % at 11.9 µM; 45% of 890 active; AID 651982;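 active means mean inhibition over triplicates exceeding the hit threshold derived in the original primary screen, cut at about 11% in these data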
Ecoli viability – counter-screen for RecBCD inhibitors: inhibitors of bacterial viability; shares compounds with phage Ecoli inh; E. coli viability, absorbance (OD) growth; inhibition, % at 11.9 µM; 29% of 890 active; in the data active means inhibition above about 20%;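 further: E. coli strain V66 grown with compound alone and no phage infection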
AddAB phage OD – growth loss of phage-infected AddAB E. coli, RecBCD counter-screen; E. coli expressing H. pylori AddAB + T4 phage, OD growth; gene 2 mutant T4, recBCD-deleted host; 45% of 890 active; inhibition, % at 11.9 µM; shares compounds with phage Ecoli inh;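 active means mean inhibition above the solvent-only control wells' mean plus 3 SD, cut at about 22% in these data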;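 further: higher means less bacterial growth from phage killing when AddAB is blocked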
Hits are given with their value; i = inactive; nt = no result shown.

SMILES	phage Ecoli inh	E coli growth-1	Tat export inh	E coli growth-2	AddAB inh	RecBCD conf	Ecoli viability	AddAB phage OD
O=[N+]([O-])c1cc2cccnc2c2ncccc12	i	i	nt	i	i	nt	nt	nt
N#CCCN(C(=O)CSc1nc2ccccc2c(=O)[nH]1)c1ccc(F)cc1	12	i	i	i	i	i	i	i
CCCS(=O)(=O)c1c(S(=O)(=O)CCC)c2c(C)cccn2c1C(N)=O	i	i	i	i	i	nt	nt	nt
O=C(CSc1nc2ncc(Cl)cc2[nH]1)Nc1cccc(F)c1	12	i	i	i	i	i	i	i
Cc1nccn1Cc1ccccc1	100	i	i	i	i	i	i	i
COc1ccc(NC(=O)C(=Cc2ccc(OS(=O)(=O)c3ccc(C)cc3)cc2)NC(=O)c2ccccc2)cc1	nt	nt	nt	i	nt	nt	nt	nt
CC(Oc1ccccc1)c1nnn(Cc2ccccc2)c1-c1c(C(C)Oc2ccccc2)nnn1Cc1ccccc1 (stereo unspecified)	nt	nt	nt	i	nt	nt	nt	nt
Cc1cccc(NC(=O)COC(=O)c2c(-c3ccccc3)noc2C)c1	13	nt	nt	nt	nt	i	i	i
COC(=O)C1CC1C(N)c1ccccc1 (stereo unspecified)	nt	nt	nt	i	nt	nt	nt	nt
Cc1ccccc1NC(=O)NNC(=O)c1ccc2ccccc2c1O	i	i	i	i	i	nt	nt	nt
O=C(NNc1cc(Cl)ccc1Cl)c1cccs1	54	i	i	i	i	i	i	i
C[C@]12CCC(=O)C=C1CCC1C3CCC(C(=O)CO)[C@@]3(C=O)CC(O)C12 (stereo partly specified)	nt	nt	nt	i	nt	nt	nt	nt
CCc1ccccc1NC(=O)NNC(=O)c1ccc2ccccc2c1O	i	i	i	i	i	nt	nt	nt
O=C(Nc1cccc(Cl)c1)Nc1nnc(-c2ccncc2)s1	13	i	i	i	i	i	i	i
CC(NC(=O)c1[nH]cnc1C(=O)Nc1ccon1)c1ccccc1 (stereo unspecified)	nt	nt	nt	i	nt	nt	nt	nt
C=CCn1c(=O)c(C(=O)NCCNCC)c(O)c2ccccc21	i	i	i	i	i	nt	nt	nt
COc1cccc(/C=N/NC(=O)c2cc(-c3cccn3C)n[nH]2)c1O	12	i	i	nt	i	i	i	i
CCC1OC(=O)C(C)C(OC2C[C@@](C)(OC)C(O)C(C)O2)C(C)C(O[C@@H]2OC(C)CC(N(C)C)C2O)[C@](C)(O)CC(C)C(=NOCOCCOC)C(C)C(O)[C@]1(C)O (stereo partly specified)	12	10.0	i	nt	i	i	i	i
CC1CN(C(C)CO)C(=O)c2cc(NC(=O)Nc3ccccc3)ccc2OC1CN(C)S(=O)(=O)c1cn(C)cn1 (stereo unspecified)	nt	nt	nt	i	nt	nt	nt	nt
CC(CCN1C(Nc2ccccc2)=NCC1C)c1ccccc1 (stereo unspecified)	nt	nt	nt	i	nt	nt	nt	nt
O=C(/C=C/Nc1ccccc1)c1ccc(Cl)cc1Cl	i	i	i	i	i	nt	nt	nt
CO[C@@]1(NC(=O)Cc2cccs2)C(=O)N2C(C(=O)O)=C(COC(N)=O)CS[C@@H]21	27	i	i	nt	i	94	104	101
CC(C)CC1(C(=O)O)NC(c2ccccc2O)C2C(=O)N(C(C)C)C(=O)C21 (stereo unspecified)	i	i	i	i	i	nt	nt	nt
C=CCC(CC(=O)NC(CO)Cc1ccccc1)C(=O)NCCOC(=O)C(CC=C)CC(=O)OC(C)(C)C (stereo unspecified)	nt	nt	nt	i	nt	nt	nt	nt
COc1cccc(-c2cnc(C(O)c3cc(Cl)cc(Cl)c3)[nH]2)c1 (stereo unspecified)	12	nt	nt	nt	nt	11	i	i
SMILES	phage Ecoli inh	E coli growth-1	Tat export inh	E coli growth-2	AddAB inh	RecBCD conf	Ecoli viability	AddAB phage OD
O=S(=O)(c1ccc(Cl)nc1)N1CCc2ccccc21	95	i	i	i	i	i	i	i
Cc1ccc(CC(=O)Nc2ncc([N+](=O)[O-])s2)cc1	13	i	i	i	i	i	i	i
N#Cc1c(Nc2ccccc2)[n+]([O-])c2ccc(Cl)cc2[n+]1[O-]	13	nt	i	nt	nt	16	i	49
O=C(Nc1cccc(F)c1)Nc1cccc(Cl)c1	14	i	i	0.41	i	13	i	i
COc1cccc(C=NNC(=O)c2ccc(-c3ccccc3)cc2)c1O	nt	nt	nt	i	nt	nt	nt	nt
CCc1nnc(NS(=O)(=O)c2ccc(N)cc2)s1	12	i	i	i	i	i	i	i

Screens as filed in PubChem.
